Rows were chosen to be rich in hits. Some 1.2% of all compounds tested hit in one or more screens of this group.
PKA-R1A activ – activators of PKA-R1A holoenzyme, primary screen, biochemical, fluorescence polarization, Cy5-IP20, bovine R1A, mouse PKAc. cAMP-dependent protein kinase type I-alpha regulatory subunit (Bos taurus) + …. PKA-R1A dissociation; scaled: DMSO 0%, 113 µM cGMP 100%. activation, % at 11.4 µM. 340,000 compounds, 0.083% hits. AID 504707, 2011;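 active = percent activation above the mean of all tested compounds plus 3 SD, cut at about 19% in these data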;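 note: higher means more PKAc released from R1A so a rise in polarization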
PG9 binder – binders of HIV-1 gp120 antibody PG9, primary screen, biochemical, TR-FRET | HIV-1 gp120 / PG9 antibody interaction | TR-FRET gp120-PG9 antibody binding | inhibition, % at 6.7 µM | 360,000 compounds, 0.43% hits; in the data active = inhibition above about 8.5%
Rev-erbA mod – modulators of Rev-erb alpha DNA binding, primary screen, biochemical, FITC-DNA, fluorescence polarization, uHTS | Rev-erbα–FITC-DNA binding, 90 min | activity, % at 10 µM | 370,000 compounds, 0.79% hits;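 active = activity above about 14%, limit read from the data; passing the limit was not always enough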;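 note: 0% = DMSO wells with 35 nM protein and 100% = DMSO wells with 750 nM protein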
PKA-R2B activ – activators of PKA-R2B holoenzyme, primary screen, biochemical, fluorescence polarization, Cy5-IP20, human | cAMP-dependent protein kinase catalytic subunit beta (Homo sapiens) + cAMP-dependent … | PKA-R2B holoenzyme dissociation; R2B truncated from residue 108, S112A mutant; 0% DMSO only, 100% 113 µM cGMP | activation, % at 11.4 µM | 340,000 compounds, 0.079% hits | AID 504700, 2011;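 active = activation above a cutoff set at the mean over all compounds plus 3 SD, cut at about 18% in these data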;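 note: higher means more holoenzyme dissociation and a rise in polarization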
Target sequence (P31323 whole entry, looked up, other chains not shown, the tested form may be a part): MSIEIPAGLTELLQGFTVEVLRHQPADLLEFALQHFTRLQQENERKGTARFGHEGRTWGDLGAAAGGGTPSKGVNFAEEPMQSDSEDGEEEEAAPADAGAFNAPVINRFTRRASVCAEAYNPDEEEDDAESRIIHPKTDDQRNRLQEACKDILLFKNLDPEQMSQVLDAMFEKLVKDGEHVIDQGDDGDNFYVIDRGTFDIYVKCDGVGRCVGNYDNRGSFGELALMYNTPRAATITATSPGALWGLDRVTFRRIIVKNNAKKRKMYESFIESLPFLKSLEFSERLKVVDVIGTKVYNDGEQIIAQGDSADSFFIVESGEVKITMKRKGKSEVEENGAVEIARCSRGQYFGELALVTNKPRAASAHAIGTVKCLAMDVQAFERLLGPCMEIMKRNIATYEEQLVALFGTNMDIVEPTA
R2B FP artifact – fluorescence polarization artefacts, biochemical, artefact control for PKA-R2B activator project. shares compounds with PKA-R2B activ. FP artifact counterscreen. activation, % at 11.4 µM. 270 compounds, 6% hits; in the data active = activation above about 20%;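 note: Cy5 labelled IP20 peptide probe with compound but no PKA protein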
PKA-R2B act conf – activators of PKA-R2B holoenzyme, confirmation, biochemical, fluorescence polarization, human; PKA-R2B complex, activation; shares compounds with PKA-R2B activ; AID 504797, 2011; activation, % at 11.4 µM; 270 compounds, 9% hits; in the data active = activation above about 19%
Target sequence (P31323 whole entry, looked up): as the sequence (P31323 whole entry, looked up, other chains not shown, the tested form may be a part) above
* = called active by the depositor; · = no result given.

SMILES | PKA-R1A activ | PG9 binder | Rev-erbA mod | PKA-R2B activ | R2B FP artifact | PKA-R2B act conf
Cc1cccc(NC(=O)CCc2nc3sc4c(c3c(=O)[nH]2)CCCC4)n1 | -2 | 1 | -9 | -4 | · | ·
CCOC(=O)CNC(=O)CSc1nc2c(C)cccc2cc1CC | · | 5 | -2 | · | · | ·
C=C1CSc2nc(=O)c3c4c(sc3n21)CCC4 | -5 | 3 | -1 | 20* | -3 | -3
CC(C)(C)[C@H](NC(=O)c1cc(Cl)cc(Cl)c1)C(=O)N1CCC[C@H]1C(=O)N[C@H](C#N)CC(=O)O | · | · | -1 | · | · | ·
COc1cc(C(=O)NC2CCN(CC(=O)NC3CCCCC3C)CC2)cc(OC)c1OC (stereo not given) | -4 | -2 | -5 | 18* | 5 | 2
O=C(CSc1nnc(-c2ccccc2)n1-c1ccccc1)NN=Cc1ccc(-c2ccccc2)cc1 | · | · | -7 | · | · | ·
CCCc1cc(=O)n2[nH]c(NCc3c(Cl)cccc3Cl)nc2n1 | 15 | -1 | -4 | 24* | 22* | 18
Oc1ccccc1/C=N/Nc1ccccc1 | 9 | -2 | 0 | -1 | · | ·
NC(=O)CSc1nnc(COc2ccccc2)n1CCc1ccccc1 | -5 | 0 | -2 | 22* | 2 | 2
CCCC1CCC2(CC1)CCC2OC(=O)Nc1ccccc1C (stereo not given) | · | · | 9 | · | · | ·
CCOC(=O)C1CCN(C(c2cc3c(C)ccc(C)c3[nH]c2=O)c2nnnn2C2CCCCC2)CC1 (stereo not given) | 3 | 0 | 3 | -6 | · | ·
COc1ccc(Cc2nc3ccccc3n2CC(=O)N/N=C/c2ccc(O)cc2)cc1OC | 11 | -2 | -3 | -1 | · | ·
COc1ccc(CN2CCN(Cc3ccc4ccccc4c3)CC2)cc1OC | -9 | 2 | 2 | 23* | -2 | -5
COc1cc(C=O)ccc1OCc1ccncc1 | -5 | -1 | -3 | -8 | · | ·
Cc1ccc(S(=O)(=O)NC(C)(C)C)cc1C(=O)OCC(=O)N1CCCC1=O | -1 | -1 | 6 | 20* | 5 | 6
O=S(=O)(c1ccc2c(c1)OCCO2)N1CCC(c2nc3ccccc3[nH]2)CC1 | -1 | -3 | 0 | 19* | 4 | 2
CC(=O)Nc1cccc(Nc2nc(-c3ccccc3)nc3ccccc23)c1 | -18 | 0 | -1 | -9 | · | ·
COc1ccccc1C(=O)NC(CCSC)C(=O)NCc1ccncc1 (stereo not given) | 7 | -2 | 2 | 21* | 0 | 1
O=C1C(=O)N(CCCn2ccnc2)C(c2ccc([N+](=O)[O-])cc2)/C1=C(\O)c1ccc2c(c1)OCCO2 (stereo not given) | -8 | 0 | 0 | 8 | · | ·
O=C(Cc1ccc(Cl)cc1Cl)NC1CCCCCC1 | 10 | 1 | 2 | 23* | -4 | -1
COc1ccc(-c2noc(CN(C(=O)c3ccc4c(c3)OCO4)C(C)C)n2)cc1OC | 9 | -2 | -2 | 19* | -1 | -5
O=C1CC(c2cccc(Cl)c2)Cc2nc(N3CCOCC3)ncc21 (stereo not given) | -7 | -1 | -1 | 1 | · | ·
COc1ccc(/C=N/NC2=NS(=O)(=O)c3ccccc32)cc1 | 4 | -2 | -1 | 23* | 2 | 3
C=CCN1[C@@H](C)COc2cccc(F)c2S1(=O)=O | · | · | 0 | · | · | ·
Cc1cc(N2CCN(C(=O)Oc3ccc(C(F)(F)F)cc3)CC2)c2ccccc2n1 | · | · | -2 | · | · | ·
SMILES | PKA-R1A activ | PG9 binder | Rev-erbA mod | PKA-R2B activ | R2B FP artifact | PKA-R2B act conf
Cc1cc(C(=O)c2ccccc2)c(NC(=O)CN2CCOCC2)s1 | -15 | 0 | 3 | 18* | 0 | 0
C=CCn1c(SCN2C(=O)c3ccccc3C2=O)nc2ccc(Cl)cc2c1=O | 3 | 0 | -2 | 19* | 0 | 3
S=c1[nH]nc(-c2ccccc2)o1 | -3 | 7 | -2 | 5 | · | ·
O=C(c1ccc(OCC2CCCO2)cc1)N1CCN(c2ccccc2)CC1 (stereo not given) | 4 | 0 | 7 | 19* | 3 | 5
CN(C)c1ccc(Cn2c(=O)n(Cc3ccc(C(=O)NCC4COC4)cc3)c(=O)c3ccccc32)cc1 | · | · | 0 | · | · | ·
CC(C)Cc1nc2sc3c(=O)[nH]cnc3c2c2c1CCCC2 | -11 | 0 | 0 | -11 | · | ·
CN1C2CCC1CC(NC(=O)c1cc(S(=O)(=O)N(C)C)c(Cl)cc1Cl)C2 (stereo not given) | 5 | 1 | 3 | 19* | 2 | 1
COc1ccccc1CN1CCN(Cc2ccc3ccccc3c2)CC1 | 4 | -2 | -2 | -1 | · | ·
CCN(CC)c1ccc(-n2c(C)c(C(C)=O)c(C(C)=O)c2C)cc1 | -10 | 0 | -1 | 19* | 0 | 2
CN(CCOc1ccccc1)CC(=O)Nc1ccc(Cl)cc1[N+](=O)[O-] | -2 | -2 | 3 | 21* | -2 | -3
COc1ccc(CCNC(=O)Cn2c(=O)oc3cc(Cl)ccc32)cc1OC | 7 | -1 | 2 | 19* | 0 | -2
COc1ccc(OC)c2c1sc(=NC(=O)c1ccco1)n2C | 2 | 1 | 16 | -7 | · | ·
COC(=O)c1c[nH]n2c(=O)cc(CCl)nc12 | 6 | -1 | 3 | 20* | 0 | 1
Cc1c(NC(=O)c2ccc3c(c2)OCO3)cccc1-c1nc2ccccc2s1 | -7 | 2 | 13 | 9 | · | ·
Cc1ccccc1-c1nnc(SCC(=O)NC2CCS(=O)(=O)C2)n1C (stereo not given) | 9 | 1 | 1 | 19* | 6 | 2
CCOC(=O)c1sc(NC(=O)c2ccc(S(=O)(=O)N3CCCCC3)cc2)nc1-c1ccccc1 | 5 | 1 | 16 | -1 | · | ·
NC(=O)Nc1ccc(Cl)cc1 | 2 | 1 | -4 | 23* | -2 | 1
Brc1ccc2cccnc2c1 | 6 | 3 | -8 | 23* | -1 | 0
Cc1cc(=O)n2nc(N3CCCC(C(=O)NCc4ccc(F)cc4)C3)sc2n1 (stereo not given) | 7 | -1 | 0 | -3 | · | ·
